Screens: PubChem, several laboratories
PHOSPHO1 block = PHOSPHO1 (human) inhibition; Q8TCT1; recombinant PHOSPHO1, absorbance phosphatase assay; inhibition, % at 13.3 µM; 290,000 compounds, 1.1% hits; AID 1565; in the data active = inhibition above about 60%
Target sequence (Q8TCT1 whole entry, looked up): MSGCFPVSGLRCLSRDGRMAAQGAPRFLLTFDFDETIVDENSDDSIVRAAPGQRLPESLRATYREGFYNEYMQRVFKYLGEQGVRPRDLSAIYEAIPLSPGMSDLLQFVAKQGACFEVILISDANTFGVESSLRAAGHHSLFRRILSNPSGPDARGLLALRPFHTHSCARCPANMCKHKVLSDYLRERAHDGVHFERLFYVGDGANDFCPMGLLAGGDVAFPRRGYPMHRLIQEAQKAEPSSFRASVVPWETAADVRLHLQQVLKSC
APOBEC3A inh = inhibitors of human APOBEC3A DNA deaminase. P31941. recombinant A3A, FAM/TAMRA ssDNA deamination fluorescence. inhibition, % at 20 µM. 330,000 compounds, 0.41% hits;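 active = at least 40% inhibition at 20 µM here, with at most 30% in a related deaminase screen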
Target sequence (P31941 whole entry, looked up): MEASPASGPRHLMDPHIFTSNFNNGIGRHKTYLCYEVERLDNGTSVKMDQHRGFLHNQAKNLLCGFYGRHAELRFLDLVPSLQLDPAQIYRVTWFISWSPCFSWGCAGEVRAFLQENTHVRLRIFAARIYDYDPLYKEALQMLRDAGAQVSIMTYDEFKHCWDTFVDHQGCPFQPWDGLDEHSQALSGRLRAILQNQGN
APOBEC3G inh = APOBEC3G (human) deaminase inhibition; recombinant A3G, ssDNA deamination FAM/TAMRA fluorescence; inhibition, % at 20 µM; 330,000 compounds, 0.28% hits;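 active = inhibition of at least 40% at 20 µM, with no more than 30% in the related APOBEC3A deaminase screen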
Wnt act = activates Wnt/beta-catenin signaling in a reporter cell assay | 300,000 compounds, 1.2% hits | AID 743398 | activation, % at 9.35 µM | activator, plate reader; in the data active = activation above about 30%, passing the limit was not always enough; inconclusive = no clear call, values can overlap the other calls
esBAF inh = inhibitors of esBAF chromatin remodeling in mouse ES cells | Bmi1-luciferase knock-in reporter, 24 h; 100% = twice the neutral-well signal | reporter increase, % at 12.5 µM | 350,000 compounds, 2% hits | AID 602393; in the data active = activation above about 40%; inconclusive = no clear call, values can overlap the other calls;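 note: a rise in the Bmi1 reporter signal indicates esBAF inhibition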
MITF TRPM1 HTS = MITF TRPM1 promoter activation in melanoma cells. AID 588334. activation, % at 12.5 µM. 300,000 compounds, 0.75% hits. SK-MEL-5 TRPM1-promoter luciferase, 24 h; % of positive control, neutral wells = 0;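 active = mean activation of at least 80% with every replicate also reaching 80%; inconclusive = mean reaches 80% but some replicate falls short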
Of the large screens only hits and unclear results are named; the others gave an inactive call. A selection: hits, their analogues and other compounds. The true share with any hit is near 3.6%.

O=Cc1cccc(OC(=O)/C=C/c2ccco2)c1	esBAF inh 48.2 (no result: MITF TRPM1 HTS)
CCCn1c(O)c(N=NC(=O)CNC(=O)c2cccnc2)c2ccccc21	none
CC1=C(C(=O)OCc2ccccc2)C(c2ccc(Br)cc2)NC(=O)N1CCCCCC(=O)O (stereo not given)	Wnt act 46, esBAF inh 90 (no result: PHOSPHO1 block)
O=C(C[C@H]1C=C[C@@H](NC(=O)Cc2cccnc2)[C@H](CO)O1)Nc1ccccc1	none (no result: PHOSPHO1 block, APOBEC3A inh, APOBEC3G inh, Wnt act, MITF TRPM1 HTS)
CCOc1ccc(C(=O)NC(Cc2ccccc2)C(=O)OC)cc1 (stereo not given)	esBAF inh 74.3 (no result: Wnt act)
Cc1noc(C)c1S(=O)(=O)N(C)C[C@@H]1OCCCC[C@@H](C)Oc2ccc(NC(=O)Nc3ccc(F)cc3)cc2C(=O)N([C@@H](C)CO)C[C@H]1C	none (no result: PHOSPHO1 block, APOBEC3A inh, APOBEC3G inh, Wnt act, MITF TRPM1 HTS)
Cc1ccc(CN2CCNC(=O)C2CC(=O)NC2CCCCCC2)cc1 (stereo not given)	none
Nc1nc(N2CCN(C(=O)c3ccco3)CC2)nc2ccc(Br)cc12	MITF TRPM1 HTS 105 (no result: Wnt act, esBAF inh)
COc1cc(SC)ccc1C(=O)Nc1ccccc1C#N	esBAF inh 43.1
CCOC(=O)N1CCN(C(=O)CCn2c(=S)[nH]c3cc(OCC)c(OCC)cc3c2=O)CC1	PHOSPHO1 block 66.2 (no result: Wnt act, esBAF inh, MITF TRPM1 HTS)
CO[C@@H](CN(C)C(=O)c1ccccc1F)[C@H](C)CN([C@@H](C)CO)S(=O)(=O)c1ccc(Cl)cc1	none (no result: PHOSPHO1 block, APOBEC3A inh, APOBEC3G inh, Wnt act, MITF TRPM1 HTS)
Cc1cc(C(=O)OCC(=O)Nc2c(F)cccc2F)c(C)n1-c1ccccc1	PHOSPHO1 block 64, esBAF inh 48
Cc1ccc(/C=C2\SC(=S)N(CC3CCCO3)C2=O)o1 (stereo not given)	PHOSPHO1 block 77 (no result: esBAF inh, MITF TRPM1 HTS)
C[C@@H]1CN([C@@H](C)CO)C(=O)Cc2cc(NC(=O)NC3CCCCC3)ccc2O[C@@H]1CN(C)S(=O)(=O)c1ccccc1	none (no result: PHOSPHO1 block, APOBEC3A inh, APOBEC3G inh, Wnt act, MITF TRPM1 HTS)
Cc1ccc(-c2ccc(SCC(=O)NC3CCCCC3)nn2)cc1	PHOSPHO1 block 61.6, esBAF inh 52.4
C=CCNC(=S)Nc1ccc2nc(C)c(C)nc2c1	esBAF inh inconclusive (no result: Wnt act, MITF TRPM1 HTS)
Cc1cc(=O)[nH]c(N=N/C(=N/Nc2ccccc2C)c2ccccc2)n1	PHOSPHO1 block 92.4 (no result: Wnt act, esBAF inh)
O=C(C[C@@H]1CC[C@H]2[C@@H](COC[C@H](O)CN2Cc2cc(F)cc(F)c2)O1)Nc1nccs1	none (no result: PHOSPHO1 block, APOBEC3A inh, APOBEC3G inh, Wnt act, MITF TRPM1 HTS)
O=C(CC1Sc2ccccc2NC1=O)OCC(=O)N1CCc2ccccc21 (stereo not given)	PHOSPHO1 block 62.4
Cc1ccccc1/C=N/Nc1nc2ccccc2[nH]1	none (no result: esBAF inh)
CC(C)Oc1cc(F)ccc1-c1cc(C(=O)NC2CCCCC2)[nH]n1	none (no result: PHOSPHO1 block, APOBEC3A inh, APOBEC3G inh, MITF TRPM1 HTS)
CC(=O)Nc1ccc(NC(=O)COC(=O)c2c(C)nn(-c3ccccc3)c2C)cc1	none (no result: esBAF inh)
Cc1ccc(NC(=O)c2ccc3ccccc3n2)nc1	Wnt act 77
COc1cc(OC)cc(C(=O)NC2=NCCS2)c1	none (no result: Wnt act, esBAF inh)
CCSC1=C(C#N)C(c2ccc(OC)c(OC)c2)CC(=O)N1 (stereo not given)	none (no result: MITF TRPM1 HTS)
Cc1nnc(SCc2nc3ccccc3s2)n1N	none (no result: esBAF inh)
CC1CCN(CCCNC(=O)c2ccc(N3CCCC3=O)cc2)CC1	PHOSPHO1 block 64
O=C(c1cc(-c2ccc(Cl)cc2)on1)N1CCCCCC1	none
CNC(=O)C[C@H]1CC[C@@H]2[C@H](COC[C@H](O)CN2S(=O)(=O)c2ccc(Oc3ccccc3)cc2)O1	none (no result: PHOSPHO1 block, APOBEC3A inh, APOBEC3G inh, Wnt act, MITF TRPM1 HTS)
Cc1[nH]c(=S)c(C#N)c(C)c1C(=O)Nc1ccccc1	PHOSPHO1 block 95 (no result: Wnt act)
Cc1ccc2oc(-c3cccc(NC(=S)NC(=O)c4cccs4)c3)nc2c1	none (no result: esBAF inh)
Cn1cccc1C(=O)OCC(=O)Nc1ccc2c(c1)OCCO2	Wnt act 49.4 (no result: PHOSPHO1 block, esBAF inh)
O=C(C[C@@H]1C=C[C@H](NS(=O)(=O)c2ccccc2)[C@@H](CO)O1)N1CCc2ccccc2C1	none (no result: PHOSPHO1 block, APOBEC3A inh, APOBEC3G inh, Wnt act, MITF TRPM1 HTS)
Cc1ccc(S(=O)(=O)Nc2ccc3c(c2)C(=O)N([C@H](C)CO)C[C@@H](C)[C@@H](CN(C)Cc2ccc(C(=O)O)cc2)O3)cc1	none (no result: PHOSPHO1 block, APOBEC3A inh, APOBEC3G inh, Wnt act, MITF TRPM1 HTS)
COc1ccccc1C1CCN(C(=O)c2cnn(-c3ccccc3)c2C)CC1	Wnt act 41.2
COc1ccc2cc(C(=O)Nc3ccccc3)sc(=O)c2c1OC	esBAF inh inconclusive
C[C@H]1CN([C@@H](C)CO)C(=O)Cc2cc(N(C)C)ccc2O[C@@H]1CN(C)C(=O)Nc1ccc2c(c1)OCO2	none (no result: PHOSPHO1 block, APOBEC3A inh, APOBEC3G inh, Wnt act, MITF TRPM1 HTS)
CC(C)(C)C1CCC(C(=O)Nc2nccs2)CC1 (stereo not given)	esBAF inh 53 (no result: MITF TRPM1 HTS)
COn1c(-c2ccc(Cl)cc2)nc2ccc(Cl)cc21	Wnt act 57.4
O=C(NC1=NCCS1)c1ccc(C(F)(F)F)cc1	esBAF inh 52.8, MITF TRPM1 HTS 87.2
Cc1nnc(SCc2nc3ccccc3s2)n1-c1ccccc1	Wnt act inconclusive, esBAF inh 72.0
CCOC(=O)c1cnc(SCC(C)C)nc1N	Wnt act 70.0, esBAF inh 52.5, MITF TRPM1 HTS 109.1
O=C(O)c1ccccc1-c1ccc(/C=C2\SC(=O)N(c3ccccc3)C2=O)o1	esBAF inh 55.7 (no result: MITF TRPM1 HTS)
CCCOC(=O)c1ccc(NC(=O)c2cnccn2)cc1	esBAF inh 59 (no result: Wnt act)
Cc1ccc(C(=O)NC2CCCCC2)cc1	MITF TRPM1 HTS 87.6
O=C(O)c1ccc(-c2ccc(-c3ccccc3)cc2)s1	none (no result: Wnt act)
CC(=O)Nc1ccc(N/C=C/C(=O)c2ccc(Cl)cc2)cc1	esBAF inh 59 (no result: MITF TRPM1 HTS)
O=C(c1ccccc1)c1cnc(Nc2ccccc2Cl)s1	esBAF inh 55, MITF TRPM1 HTS 98 (no result: Wnt act)
CCn1c(COc2ccc(C)cc2)nnc1SCc1ccc(C#N)cc1	PHOSPHO1 block 94
O=C(C[C@@H]1C[C@H]2c3cc(NC(=O)c4ccc5c(c4)OCO5)ccc3O[C@H]2[C@@H](CO)O1)NCc1ccc(Cl)cc1	none (no result: PHOSPHO1 block, APOBEC3A inh, APOBEC3G inh, Wnt act, MITF TRPM1 HTS)
Cc1ccnc(NC(=O)c2ccc(OCC3CCCO3)cc2)c1 (stereo not given)	Wnt act 35 (no result: PHOSPHO1 block, esBAF inh)
Cc1[nH]c2ccccc2c1/C=N/Nc1nc(N2CCCCC2)nc(N2CCCCC2)n1	none (no result: esBAF inh)
CN(C)/C=N/c1ncc(C(=O)c2ccc(-c3ccccc3)cc2)s1	none (no result: esBAF inh)
C[C@H]1CN([C@@H](C)CO)C(=O)c2cccc(NS(=O)(=O)c3cn(C)cn3)c2O[C@H]1CN(C)Cc1ccc(Oc2ccccc2)cc1	none (no result: PHOSPHO1 block, APOBEC3A inh, APOBEC3G inh, Wnt act, MITF TRPM1 HTS)
O=C(Nc1ccccc1Br)c1ccc(N2CCCC2=O)cc1	Wnt act 37, esBAF inh 55, MITF TRPM1 HTS 87 (no result: PHOSPHO1 block)
O=C(Nc1ccccc1)Nc1nnc(-c2ccccc2)s1	Wnt act 32.9, esBAF inh 50.5 (no result: MITF TRPM1 HTS)
O=Cc1cccc(OCc2cccc3ccccc23)c1	esBAF inh 66.5
C/C(CC1(O)C(=O)N(Cc2ccccc2)c2ccccc21)=N\O (stereo not given)	none
C[C@H](CO)N1C[C@H](C)[C@H](CN(C)S(=O)(=O)c2ccc(Cl)cc2)Oc2ccc(NC(=O)Cc3ccccc3)cc2C1=O	none (no result: PHOSPHO1 block, APOBEC3A inh, APOBEC3G inh, Wnt act, MITF TRPM1 HTS)
COc1ccc(-c2cc3ccccc3oc2=O)cc1NC(=O)c1ccc([N+](=O)[O-])o1	esBAF inh 42 (no result: Wnt act)
O=C(c1ccco1)N1CCN(C(=O)c2ccc(-c3ccccc3Cl)o2)CC1	esBAF inh 56, MITF TRPM1 HTS inconclusive (no result: PHOSPHO1 block)
CCOc1ccc(-c2nnc(SCc3nnc(-c4ccccc4)o3)n2-c2ccccc2F)cc1	PHOSPHO1 block 73
